In the library only some 0.79% were active in any assay of this set; here they are far more common.
AI-2 QS modul: Vibrio harveyi AI-2 quorum sensing modulation; hit rate 0.4% among 300,000; Vibrio harveyi JMH597 AI-2 luminescence/OD600 ratio, 9 h; active compounds read low; strain lacks LuxN and CqsS sensors; 0 = neutral-control median; activity change, % at 7.5 µM; in the data active = activity change below about -75%, passing the limit was not always enough; inconclusive = no clear call, values can overlap the other calls;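 also: luminescence divided by OD600 gain over 9 h not by final OD600 alone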
E coli growth-1: inhibitors of Escherichia coli growth; OD600, 23 h; active compounds read low; OD600 absorbance (no concentration beside the values); hit rate 0.21% among 330,000; AID 1053175;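 active = OD600 absorbance below the run mean of sample wells minus 3.6 SD, in any replicate, cut at about 0.56 in these data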
phage Ecoli inh: E. coli growth loss with phage present; inhibition, % at 11.9 µM; growth absorbance; hit rate 0.26% among 360,000; in the data active = inhibition above about 11%
E coli growth-2: counter-screen for AddAB inhibitors: E. coli growth inhibition | inhibition, % at 11.9 µM | E. coli V3065 growth, OD600 absorbance, 18 h | hit rate 0.27% among 330,000;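 active = inhibition above the campaign's mean inhibition across all tested compounds plus 3 SD, cut at about 9.9% in these data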;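 also: uninfected addAB+ strain grown without phage in ampicillin broth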
AddAB inh: less growth of phage-infected E. coli with AddAB. E. coli expressing H. pylori AddAB, absorbance growth. inhibition, % at 11.9 µM. hit rate 0.29% among 330,000. AID 435030; in the data active = inhibition above about 12%
Tat transport: inhibitors of E. coli Tat protein transport | E. coli MC4100 TorA-mCherry Tat export, fluorescence | inhibition, % at 10 µM | hit rate 0.036% among 340,000;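 active = mean replicate inhibition at least 50% and at least half of replicates individually reaching 50%; inconclusive = only one of the two criteria met; inactive = neither criterion met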;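 also: exported cargo escapes ClpAP degradation while cytoplasmic cargo is degraded and loses fluorescence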
JMH597 growth rt: retest Vibrio harveyi JMH597 growth inhibition. shares compounds with AI-2 QS modul. OD600 absorbance, 9 h; lacks LuxN and CqsS sensors. growth inhibition, % at 7.5 µM. hit rate 1% among 750;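 active = every replicate shows growth inhibition above 50%; inconclusive = at least half, but not all, replicates pass that cutoff; inactive = fewer than half of replicates pass it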
BB721 lum counter: retest counter-screen: lowers luminescence of constitutive-QS Vibrio harveyi BB721; 9 h; inhibition, % at 7.5 µM; shares compounds with AI-2 QS modul; hit rate 95% among 750;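 active = inhibition above about 80% in every replicate, not just on average, limit read from the data; inconclusive = at least half of replicates past the limit, but not all; inactive = fewer than half of replicates past the limit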
BB721 growth: retest Vibrio harveyi BB721 growth inhibition. shares compounds with AI-2 QS modul. OD600 absorbance, 9 h. growth inhibition, % at 7.5 µM. hit rate 3% among 750. AID 2728;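 active = every replicate shows growth inhibition above 50%; inconclusive = at least half but not all replicates above 50% inhibition; inactive = under half of replicates above 50% inhibition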
AI-2 QS JMH597: Vibrio harveyi AI-2 signaling luminescence modulation – JMH597 strain, confirmation | shares compounds with AI-2 QS modul | AID 2736 | hit rate 97% among 750 | Vibrio harveyi JMH597 AI-2 quorum sensing luminescence, 9 h; luxN and CqsS knockout, AI-2 only | inhibition, % at 7.5 µM;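 active = every replicate shows more than 75% inhibition of signal versus neutral control wells; inconclusive = half to three quarters of replicates exceed 75% inhibition; inactive = fewer than half of replicates exceed 75% inhibition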
Numbers stand for hits; - = inactive; ? = inconclusive; . = no result given.

SMILES	AI-2 QS modul	E coli growth-1	phage Ecoli inh	E coli growth-2	AddAB inh	Tat transport	JMH597 growth rt	BB721 lum counter	BB721 growth	AI-2 QS JMH597
Cc1cccc(OCCC(=O)Nc2ccc(F)c(Cl)c2)c1	-86	-	-	-	-	-	-	94	-	95
CCN(CC)S(=O)(=O)c1ccc(Oc2cccc(C(C)=O)c2)nc1	-85	-	-	-	-	-	-	95	-	96
COc1ccc(Cc2nc(-c3cccc(C)c3)no2)cc1	-80	-	-	-	-	-	-	94	-	96
O=C(NCCc1ccco1)c1cc(COc2cccc(C(F)(F)F)c2)on1	-84.2	-	-	-	-	-	-	82.3	-	92.3
Cc1ccc(C(=O)CSc2nnc(-c3cccnc3)n2N)cc1	-	-	-	-	-	-	.	.	.	.
Cc1nn(CC(=O)Nc2ccc(C(=O)N(C)C)cc2)c(=O)c2ccccc12	-90	-	-	-	-	-	-	97	-	98
CCOC(=O)C1=C(C)NC(=S)NC1C (configuration not stated)	-81.8	-	-	-	-	-	-	-	-	-
O=C(NC(Cc1ccccc1)C(=O)CCl)OCc1ccccc1 (configuration not stated)	.	-	.	.	.	.	.	.	.	.
COc1ccc2c(c1OC)C(=O)OC2CC(=NNC(N)=O)c1ccccc1 (configuration not stated)	.	-	.	.	.	.	.	.	.	.
CCc1nnc(NC(=O)CSc2ccc(-c3ccco3)nn2)s1	-82.6	-	-	-	-	-	-	94.2	-	95.8
CCn1cc(C(=O)O)c(=O)c2cc(F)c(N3CCN(S(=O)(=O)c4ccc(Br)cc4)CC3)cc21	-	.	.	-	-	.	.	.	.	.
COc1ccccc1/C=C\C=N\n1c(C2CCCCC2)n[nH]c1=S	?	.	-	-	-	-	-	94	-	97
COc1ccc(NC(=O)Cn2nc(C)c3ccccc3c2=O)cc1	-92	-	-	-	-	-	-	97	-	98
O=C(CC=NOCc1ccc(F)cc1Cl)c1cnc(-c2ccccc2)s1	.	-	.	.	.	.	.	.	.	.
CCNC(=O)c1cc2ccccc2o1	-	-	-	-	-	-	.	.	.	.
CCn1cc(S(=O)(=O)c2ccc(C)cc2)c(=O)c2cc(F)c(N3CCN(C)CC3)cc21	-	-	-	-	-	-	.	.	.	.
S=C(NCc1cccnc1)Nc1ccc(Oc2ccccc2)cc1	-	-	-	-	-	-	.	.	.	.
O=C(Cn1c(=O)oc2cc(S(=O)(=O)N3CCCC3)ccc21)NCc1ccccn1	-97	-	-	-	-	-	-	99	-	99
Cc1cccc(NC(=O)CN2C(=O)NC(Cc3ccccc3)C2=O)c1 (configuration not stated)	?	-	-	-	-	-	-	85	-	89
N#Cc1cccc(NC(=O)CN2C(=O)NC(Cc3ccccc3)C2=O)c1 (configuration not stated)	-84	-	-	-	-	-	-	89	-	93
O=C(Cc1ccc(Cl)cc1)N/N=C/c1cccc(O)c1	-95.1	.	-	-	-	-	-	97.0	-	97.9
CCOc1ccc(Cc2onc3c2C(=O)CC(C)(C)C3)cc1OCC	-	-	-	-	-	-	.	.	.	.
Cc1ccc(NC(=O)Cn2nnc3ccccc3c2=O)cc1	-84	-	-	-	-	-	-	97	-	98
CC(=NNc1nc(Cl)c(Cl)cc1Cl)c1ccc(S(=O)(=O)NCc2ccco2)cc1	.	-	.	.	.	.	.	.	.	.
O=c1[nH]c(=O)n(Cc2ccc(Oc3ccccc3)cc2)cc1Br	-85.7	.	-	-	-	-	-	92.8	-	95.3
SMILES	AI-2 QS modul	E coli growth-1	phage Ecoli inh	E coli growth-2	AddAB inh	Tat transport	JMH597 growth rt	BB721 lum counter	BB721 growth	AI-2 QS JMH597
Cc1nc(C#N)c(NN=Cc2cccc(Cl)c2)o1	.	-	.	.	.	.	.	.	.	.
CC(C)CC(=O)Nc1ccccc1N1CCN(C(=O)c2ccccc2)CC1	-	-	-	-	-	-	.	.	.	.
Cc1cccc(CCN2C(N(C)C)=NCC2CC(C)C)c1 (configuration not stated)	.	-	.	.	.	.	.	.	.	.
Cc1ccc(NC(=O)Cn2nnc3ccccc3c2=O)cc1C	-93	-	-	-	-	-	-	99	-	99
COc1ccc(CNC(=O)Oc2ccccc2)cc1Cl	-80	-	-	-	-	-	-	97	-	97
Oc1ccc(Br)cc1CNc1cnc2ccccc2c1	-97	-	-	-	-	-	-	99	-	100
O=C1COc2ccc(C(=O)COC(=O)Cc3ccsc3)cc2N1	-85	-	-	-	-	-	-	95	-	97
O=C(NCc1ccccc1)c1cc2ccccc2o1	-86	-	-	-	-	-	-	94	-	95
O=C(NN=C/C=C/c1ccccc1)NC1CCCCC1	.	-	.	.	.	.	.	.	.	.
CC(C)NC(=O)N(C)CC1Oc2c(NC(=O)Nc3ccccc3)cccc2C(=O)N(C(C)CO)CC1C (configuration not stated)	.	-	.	.	.	.	.	.	.	.
Cc1ccc(-c2cc(NC(=O)c3ccccc3[N+](=O)[O-])n[nH]2)cc1	-95.4	-	-	-	-	-	-	97.2	-	98.4
O=C(NCCN1CCOCC1)c1ccc(Cl)c([N+](=O)[O-])c1	?	-	-	-	-	-	-	-	-	-
COc1ccc(CNC(=O)Nc2cccs2)cc1OC	-	-	-	-	-	-	.	.	.	.
CCN1C(=O)SC(=Cc2ccc(Oc3ccc([N+](=O)[O-])cn3)c(OC)c2)C1=O	.	-	.	.	.	.	.	.	.	.
N#Cc1ccc(NC(=O)CN2C(=O)NC(Cc3ccccc3)C2=O)cc1 (configuration not stated)	-	-	-	-	-	-	.	.	.	.
c1ccc(CNc2nc(-c3cccnc3)cs2)cc1	-82.6	-	-	-	-	-	-	94.0	-	96.5
Cc1onc(-c2ccccc2)c1C(=O)NN=Cc1cn(C)c2ccccc12	.	-	.	.	.	.	.	.	.	.
COC(=O)CC1c2cc(C(F)(F)F)ccc2S(=O)(=O)N1Cc1ccc(OC)cc1 (configuration not stated)	.	-	.	.	.	.	.	.	.	.
Cc1ccc(OCCC(=O)Nc2ccc(F)c(F)c2)cc1	-86	-	-	-	-	-	-	94	-	94
N#Cc1nc(-c2ccccc2)oc1NCc1ccco1	?	-	-	-	-	-	-	90	-	93
O=C(CSc1nnc(-c2ccc(S(=O)(=O)N3CCCC3)cc2)o1)NCc1ccco1	-83	-	-	-	-	-	-	84	-	90
O=C(Nc1cc(-c2ccccc2)[nH]n1)c1ccc(Cl)cc1	-82	-	-	-	-	-	-	96	-	96
CC(=NNC(=S)N1CCCCC1)c1ccccn1	.	.	-	.	.	.	.	.	.	.
CC(C)(C)c1cc(OC(=O)c2ccccc2F)ccc1O	-85.9	-	-	-	-	-	-	96.8	-	96.7
N#Cc1nc(-c2ccc(Cl)cc2)oc1NCc1ccco1	-	-	-	-	-	-	.	.	.	.

Screening results deposited in PubChem BioAssay by several laboratories.
